# Screens from PubChem BioAssay.
# Sampled rows, rich in hits. Any-hit rate of the full collection: about 1.2%.
# AMA1 RON2 block: AMA1-RON2 (P. falciparum) interaction inhibition. AlphaScreen AMA1-biotinylated RON2 peptide binding. Potency, µM (highest dose often 58.2 µM), most hits filed as inhibitors. hit rate 0.2% among 360,000; further: nearly all actives have a fitted effect of over 45% in size
#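 AMA1 (3D7) with his tag at 25 nM final met compounds first, then biotinylated RON2 peptide at 25 nM; detection used donor plus acceptor beads, 10 µg/mL apiece, read by AlphaScreen after 30 min at room temperature.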
# TbPYK inhibitor: blocks Trypanosoma brucei pyruvate kinase. TbPYK enzyme, Kinase-Glo Plus ATP luminescence, 45 min. Potency, µM (doses to about 76.8 µM), hits mostly inhibitors. hit rate 0.12% among 410,000; further: nearly all actives have a fitted effect of over 50% in size
#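 Glycolytic pyruvate kinase of T. brucei was incubated with substrate, test compound and 130 uM ADP for 45 minutes at room temperature. Luminescent Kinase-Glo Plus signal was measured after 10 minutes.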
# Giardia FBPA inh: blocks Giardia fructose-bisphosphate aldolase activity. A8B2U2. purified Giardia FBPA. Potency, µM (top dose mostly 59.6 µM), hits mostly inhibitors. hit rate 0.71% among 290,000; further: nearly all actives have a fitted effect of over 55% in size
#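 40 nM FBPA preincubated 10 min at RT with compound (up to 57.5 uM final), then substrate plus GAPDH/TPI/NAD/arsenate coupling and diaphorase/resazurin added. Fluorescence read after 20 min at RT, 525/598 nm.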
# NS1 inh: influenza NS1 inhibition | Potency, µM (series often up to 46.1 µM) | hit rate 0.4% among 270,000 | AID 2326; calls by dose curve; further: actives are rising curves; nearly all actives have a fitted effect of over 50% in size
#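 Compounds were scored for reversing the slow growth caused by influenza A NS1 in S. cerevisiae, measured by optical density at 600 nm. Assay medium contained 2% galactose at pH 6.0; NS1-free yeast of the same strain were the positive control.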
# LmPK inhibitor: LmPK (Leishmania mexicana) enzyme inhibition | purified LmPK, Kinase-Glo ATP luminescence, 1 h | Potency, µM (doses to about 57.5 µM), hits mostly inhibitors | hit rate 0.37% among 290,000
# Target sequence (Q27686 whole entry, looked up): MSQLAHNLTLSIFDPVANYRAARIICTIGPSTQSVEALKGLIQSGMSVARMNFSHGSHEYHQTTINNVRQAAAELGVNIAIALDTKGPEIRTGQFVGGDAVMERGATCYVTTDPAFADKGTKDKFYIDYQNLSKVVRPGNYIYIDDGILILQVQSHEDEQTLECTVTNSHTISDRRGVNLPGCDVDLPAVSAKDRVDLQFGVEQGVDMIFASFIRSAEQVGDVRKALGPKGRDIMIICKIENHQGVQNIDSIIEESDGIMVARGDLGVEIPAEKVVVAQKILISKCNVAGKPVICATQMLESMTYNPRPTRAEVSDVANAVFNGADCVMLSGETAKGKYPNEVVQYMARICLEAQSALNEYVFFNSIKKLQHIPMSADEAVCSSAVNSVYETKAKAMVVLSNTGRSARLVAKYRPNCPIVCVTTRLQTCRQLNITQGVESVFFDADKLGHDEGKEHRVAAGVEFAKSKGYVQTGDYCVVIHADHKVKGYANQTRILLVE
#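 Screened at intermediate enzyme activity to detect both inhibitors and activators: LmPK at 0.1 nM, with a 0.5 nM enzyme column as activation reference. PEP 0.5 mM, ADP 0.1 mM; ATP detected by luminescence after 1 h.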
# Hits are given with their value; . = inactive; ? = inconclusive; / = not tested or not shown; [ ] = dose if it differs, or a comment. Unless noted, the call rests on the fitted dose curve; in most records, active means well fitted curve in the direction sought with a large enough effect; inconclusive means small, poorly fitted or top-dose-only effect, or another doubt; inactive means no such curve, though single readings can be large; an effect the other way counts as inactive or inconclusive.
SMILES,AMA1 RON2 block,TbPYK inhibitor,Giardia FBPA inh,NS1 inh,LmPK inhibitor
Cc1ccc2c(c1)COc1c3ccc(C(=O)NCC4CC4)cc3nn1-2,.,.,.,.,.
Nc1sc(-c2ccccc2)cc1-c1n[nH]c(=S)n1C1CCCCC1,.,.,.,?,.
Cc1ccc(CN2CCN(/N=C/c3ccc(C)s3)CC2)cc1,25.1µM,.,.,.,.
O=C(O)CCn1cc(C=C2C(=O)NC(=O)NC2=O)c(-c2ccc(Br)cc2)n1,.,17.8µM,.,.,.
Cc1ccc(S(=O)(=O)/N=C2\C=C(Nc3ccc(O)cc3)C(=O)c3ccccc32)cc1,20µM,.,/,/,/
CO[C@@H]1/C=C\O[C@]2(C)Oc3c(C)c(O)c4c(O)c(c(CN5CCN(C)CC5)c(O)c4c3C2=O)NC(=O)/C(C)=C\C=C[C@@H](C)[C@@H](O)[C@H](C)[C@@H](O)C(C)[C@H](OC(C)=O)[C@@H]1C (stereo partly specified),/,/,/,.,/
O=C1C(NS(=O)(=O)c2cccs2)=C(N2CCN(c3cccc(C(F)(F)F)c3)CC2)C(=O)c2ccccc21,10µM,.,?,.,.
CC1=NN(c2ccccc2)C(=O)/C1=C\C=C\c1ccccc1,6.3µM,.,.,.,.
CCCCNC(=O)c1nn(C)c2c1CSc1ccccc1-2,/,.,/,/,/
O=C(/C=C/c1ccncc1)c1cc(Cl)ccc1O,.,.,.,.,.
COc1cc(C(O)c2nc(-c3ccc(N(C)C)cc3)cs2)ccc1F (stereo unspecified),20µM,.,/,/,/
Cc1ccc(C2(CCNCc3ccc(N(C)C)cc3)CCOC(C(C)C)C2)cc1 (stereo unspecified),10µM,.,.,.,.
CCCOc1ccc(C2C(C(=O)/C=C/c3ccco3)=C(O)C(=O)N2CCN2CCOCC2)cc1OC (stereo unspecified),.,.,7.9µM,/,.[11.5 µM]
OC(CN1CCCCC1)c1cc(-c2ccccc2)on1 (stereo unspecified),/,.,/,/,/
CC(C)(C)c1ccc2c(S(=O)(=O)O)c(C(C)(C)C)ccc2c1,/,.,/,/,/
CN(C)c1ccc(CNC(=O)C2(C)Cc3c(-c4cccc(C(F)(F)F)c4)ccnc3O2)cc1 (stereo unspecified),25µM,.,/,/,/
Cc1ccc(CN2CCN(/N=C\C=C\c3ccccc3)CC2)cc1,12.6µM,.,.,.,.
Fc1ccc(-c2n[nH]c(=S)n2/N=C/c2c[nH]c3ccccc23)cc1,.,.,.,.,.
COC(=O)c1nc2ccc(N3CCOCC3)cc2c(C)c1C(=O)OC,.,.,7.9µM,/,.
COc1cccc(Cn2c(=O)c(-c3ccc(Cl)cc3)nc3cnc(N4CCNCC4)nc32)c1,/,/,.,/,/
Cc1ccc(C(=O)Nc2nc3c(s2)CCCC3)o1,.,.,.,.,25µM
C=C1c2cccc(O)c2C(O)=C2C(=O)[C@]3(O)C(O)=C(C(N)=O)C(=O)[C@@H](N(C)C)[C@@H]3[C@@H](O)[C@H]12,3.2µM,?,?,.,.
CCCn1c(-c2ccc(F)cc2)nc2c(NCCN3CCSCC3)nc(C)nc21,/,/,.,/,/
Cn1c(N)c(C(=O)COC(=O)c2cc(-c3ccco3)nc3ccccc23)c(=O)n(C)c1=O,?,.,.,?,.
O=C(Cn1cc(/C=N/NC(=O)c2ccccc2Br)c2ccccc21)Nc1ccc(F)cc1,.,.,.,.,.
SMILES,AMA1 RON2 block,TbPYK inhibitor,Giardia FBPA inh,NS1 inh,LmPK inhibitor
CCn1cc(/C=N/NC(=O)c2ccc(C#N)cc2F)c2ccccc21,.,.,16µM,.,.
S=c1[nH]nc(-c2cccs2)n1C1CCCCC1,.,7.08µM,?,.,3.55µM
Cc1c(N=Nc2c(O)n(C)c(=O)n(C)c2=O)c(=O)n(-c2ccccc2)n1C,.,.,.,.,.
O=[N+]([O-])c1cc(C(F)(F)F)ccc1NC1CCN(Cc2ccccc2)CC1,12.6µM,.,.,.,.
CC1=NN(c2ccc(Cl)c(C(=O)O)c2)C(=O)C1,.,.,.,.,.
Cc1ccc(S(=O)(=O)/N=C2\C=C(Nc3cccc(C(=O)O)c3)C(=O)c3ccccc32)cc1,.,.,0.25µM,.,.
COc1ccccc1C(CCNCc1ccc(N(C)C)cc1)c1ccc(OC(C)C)cc1 (stereo unspecified),8.9µM,.,.,.,.
O=C(c1cccs1)c1no[n+]([O-])c1C(=O)c1cccs1,.,.,3.97µM,.,.
COc1cc(/C=C2\SC(=S)NC2=O)ccc1OS(=O)(=O)c1ccccc1,/,/,.,.,.
CC(N)=Nc1ccc([N+](=O)[O-])cc1,.[11.6 µM],.,.,.,.
Cc1ccc(-n2nnnc2CNC(=O)C(C)C)cc1C,/,.,/,/,/
COc1cccc(CC(=O)N2CCc3nc(-c4ccc(OC)cc4C)c4c(c3C2)CO[C@@H](c2ccccc2)C4)c1,/,/,.[12.9 µM],/,.[11.5 µM]
O=C(N/N=C/c1c[nH]c2ccccc12)c1sc2ccccc2c1Cl,.,.,.,.,.
CC1=NN(c2ccccc2)C(=O)/C1=C/C=C/c1ccc(N(C)C)cc1,1.4µM,?,.,/,14µM
CNC[C@H](O)c1ccc(O)c(O)c1,?,.,17.7µM,.,.
CCCCc1cc2c(=O)c(C(=O)OC)c[nH]c2cc1OCc1ccccc1,/,.,/,/,/
CCCN1CCc2cccc3c2C1Cc1ccc(O)c(O)c1-3 (stereo unspecified),/,/,13µM,.,/
Cc1ccc(-c2nc3nc(C)cc(C)n3c2Nc2ccc3c(c2)OCCO3)cc1,/,.,/,/,/
CC(=O)NCCNc1ncncc1-c1ccccc1CN(C)C,/,/,.,/,/
O=C(O)c1ccc2nc(-c3cc4cccc(O)c4oc3=O)[nH]c2c1,/,20µM,/,/,/
Cc1oc(-c2ccc3c(c2)OCCO3)cc1C(=O)NCC(=O)O,.,.,.,.,.
CC(C)(C)c1ccc(S(=O)(=O)/N=C2\C=C(NS(=O)(=O)c3ccccc3)C(=O)c3ccccc32)cc1,.,.,?,.,.
Cn1ncc2c(N3CCN(c4ccc(F)cc4)CC3)ncnc21,/,.,/,/,/
O=C(O)CCn1cc(C=C2C(=O)NC(=S)NC2=O)c(-c2cccc(Cl)c2)n1,.,11.2µM,.,.,.
Cc1cc2c(NC(=O)Nc3ccc(C(C)(C)C)cc3)cccc2nn1,.,.,?,.,.
SMILES,AMA1 RON2 block,TbPYK inhibitor,Giardia FBPA inh,NS1 inh,LmPK inhibitor
Oc1ccc(-c2n[nH]c(=S)n2-c2ccc3c(c2)OCCO3)cc1,.,4.5µM,.,.,?
CCn1c(C)nc2cc(C(=O)N/N=C/c3cccc(OC)c3O)ccc21,.,.,.,.,.
Cc1nc(-c2coc3cc(O)c(C)cc3c2=O)cs1,.,.,.,.,7.1µM
COc1cc(C=c2c3ccccc3n3c2cc(-c2ccccc2)[n+]3C)cc(OC)c1OC,?,.,/,/,/
CC1CC(C)CN(C(=O)COC(=O)CN2C(=O)c3ccccc3C2=O)C1 (stereo unspecified),.,.,/,/,/
O=C(Nc1ccccc1)c1cc2ccccc2o1,.,.,.,.,14µM
COc1ccc(Cl)cc1N=Nc1ncc[nH]1,/,/,.,/,/
